The record followed here is PubChem BioAssay (NCI).

SMILES strings stand for the structures. About 83,000 compounds went through this panel and 20% of them were active in at least one assay; those are over-represented in the sample as a whole.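 96-well plates, one dose, 48 hours. Percent growth reported; active if below 10.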 A number with no mark means an inactive call. Calls of active or inactive are those of the source.

Holding throughout (test): NCI-60 one-dose screen, 48 h (100 = growth as untreated, 0 = no growth, -100 = all killed)
One experiment concerns SK-MEL-2 melanoma. The following applies: 10 µM.
Another experiment deals with EKVX NSCLC. The following applies: 10 µM unless noted.
The subject of another experiment is SN12C renal. To be noted: 10 µM unless noted.
In another experiment the test system is UO-31 renal. The following applies: 10 µM unless noted.
Another experiment deals with TK-10 renal. To be noted: 10 µM unless noted.
Another experiment deals with ACHN renal. The following applies: 10 µM unless noted.
For the next experiment, the system named is CAKI-1 renal. To be noted: 10 µM unless noted.
A further experiment has as its system CCRF-CEM leukemia. To be noted: 10 µM unless noted.
A further experiment concerns MOLT-4 leukemia. To be noted: 10 µM unless noted.
Another experiment has as its system SR leukemia. The following applies: 10 µM unless noted.
Another experiment concerns RPMI-8226 leukemia. The following applies: 10 µM unless noted.
The next experiment relates to OVCAR-8 ovarian. The following applies: 10 µM unless noted.
Another experiment has as its system OVCAR-5 ovarian. To be noted: 10 µM unless noted.
A further experiment has as its system OVCAR-4 ovarian. The following applies: 10 µM unless noted.
The next experiment deals with SK-OV-3 ovarian. The following applies: 10 µM unless noted.
For another experiment, the system named is IGROV1 ovarian. The following applies: 10 µM unless noted.
In a further experiment the test system is OVCAR-3 ovarian. To be noted: 10 µM unless noted.
A further experiment deals with HS 578T breast. The following applies: 10 µM.
The subject of the next experiment is A498 renal. To be noted: 10 µM unless noted.
The next experiment concerns NCI/ADR-RES ovarian. To be noted: 10 µM unless noted.

`COc1cnc2c(c1)C(=O)c1c-2n(CCCN2CCC(O)CC2)c(=O)c2cc(Cl)ccc12`: the growth is 107% in the experiment on SK-MEL-2 melanoma; 67.7% with EKVX NSCLC; 30.5% with SN12C renal; 15% in the experiment with UO-31 renal; 82.8% in the experiment on TK-10 renal; 8.76% (active) with ACHN renal. The growth with CAKI-1 renal is 20.1%; in the experiment with CCRF-CEM leukemia, 0.479% (active); in the experiment on MOLT-4 leukemia, -7.04% (active); in the experiment on SR leukemia, -16.9% (active); in the experiment on RPMI-8226 leukemia, 8.25% (active); with OVCAR-8 ovarian, 46.1%. Also, the growth was 101% with OVCAR-5 ovarian; 70% in the experiment on OVCAR-4 ovarian; 27.8% with SK-OV-3 ovarian; 55.6% in the experiment with IGROV1 ovarian; 80.9% in the experiment with OVCAR-3 ovarian; 86.7% in the experiment on HS 578T breast.

On to `NC(=O)N1N=C(c2ccc(Cl)cc2)CC1c1cn(-c2ccccc2)nc1-c1ccc(Cl)cc1` (stereo not drawn), for which the growth with SK-MEL-2 melanoma is 74.3%; in the experiment on EKVX NSCLC it was 58.1%; in the experiment on SN12C renal, 61.9%; with UO-31 renal it was 21.5%; in the experiment with TK-10 renal, 43.2%; in the experiment with ACHN renal, 26.1%. In addition, the growth in the experiment with CAKI-1 renal was 67.7%; with A498 renal, 71.1%; with MOLT-4 leukemia, 62.9%; with SR leukemia, 67.3%; with RPMI-8226 leukemia it was 70.9%; in the experiment on OVCAR-8 ovarian it was 36.8%. Further, the growth in the experiment on OVCAR-5 ovarian was 94.6%; in the experiment on OVCAR-4 ovarian, 14%; in the experiment with SK-OV-3 ovarian, 50.9%; in the experiment with IGROV1 ovarian, 68.8%; in the experiment on OVCAR-3 ovarian, 78.1%; in the experiment with HS 578T breast it was 50.8%. Moreover, the growth in the experiment with NCI/ADR-RES ovarian was 47.8%.

As for `COc1ccc(-n2c(=O)c3ccccc3n(Cc3ccc(C(=O)NO)cc3)c2=O)cc1`, the growth was 14.2% in the experiment on SK-MEL-2 melanoma; 16.7% in the experiment on EKVX NSCLC; 33.6% in the experiment with SN12C renal; 55% in the experiment on UO-31 renal; 19.6% in the experiment on TK-10 renal; 50.3% with ACHN renal. The growth with CAKI-1 renal was 64.9%; in the experiment on A498 renal, -2.54% (active); in the experiment on CCRF-CEM leukemia, 3.15% (active); with MOLT-4 leukemia, -10.1% (active); in the experiment with SR leukemia it was 7.16% (active); with RPMI-8226 leukemia, 12%. Also, the growth with OVCAR-8 ovarian was -0.914% (active); in the experiment with OVCAR-5 ovarian, 58.4%; with OVCAR-4 ovarian it was 17.1%; in the experiment with SK-OV-3 ovarian, 28.3%; in the experiment with IGROV1 ovarian, 14.4%; in the experiment on OVCAR-3 ovarian, 8.92% (active). The growth with HS 578T breast is 56.9%; in the experiment on NCI/ADR-RES ovarian, 70.2%.

`COC(=O)[C@]12CC[C@@H](C)[C@H](C)[C@@H]1C1=CC[C@@H]3[C@@]4(C)C(C#N)=CC(C)=C4CC[C@@]3(C)[C@]1(C)CC2`: the growth with SK-MEL-2 melanoma is 82.9%; in the experiment on EKVX NSCLC it was 92.8%; in the experiment with SN12C renal, 93.3%; with UO-31 renal it was 84.8%; in the experiment with TK-10 renal, 99.2%; with ACHN renal, 79%. The growth is 76.8% in the experiment with CAKI-1 renal; 16% with CCRF-CEM leukemia; 78.8% in the experiment on MOLT-4 leukemia; 68% with SR leukemia; 76.7% with RPMI-8226 leukemia; 103% in the experiment on OVCAR-8 ovarian. Also, the growth is 91.9% in the experiment with OVCAR-5 ovarian; 88.3% in the experiment with OVCAR-4 ovarian; 99.3% with SK-OV-3 ovarian; 106% in the experiment on IGROV1 ovarian; 88.9% in the experiment on OVCAR-3 ovarian; 97.5% in the experiment with HS 578T breast. Further, the growth in the experiment on NCI/ADR-RES ovarian was 89.2%.

As for `CC1(/C=N/NC(N)=S)NC(=O)NC1=O` (stereo not drawn), the growth in the experiment on SK-MEL-2 melanoma was 105%; in the experiment on EKVX NSCLC, 99.1%; in the experiment on SN12C renal, 95.5%; with UO-31 renal, 96.5%; in the experiment on TK-10 renal, 96.5%; in the experiment on ACHN renal, 108%. Further, the growth is 96.7% with CAKI-1 renal; 100% in the experiment with CCRF-CEM leukemia; 82% with MOLT-4 leukemia; 94.8% in the experiment on SR leukemia; 104% in the experiment with RPMI-8226 leukemia; 97.7% in the experiment on OVCAR-8 ovarian. The growth in the experiment on OVCAR-5 ovarian was 102%; in the experiment with OVCAR-4 ovarian, 109%; with SK-OV-3 ovarian, 86.9%; with IGROV1 ovarian it was 111%; with OVCAR-3 ovarian, 109%; with HS 578T breast, 97%. Besides, the growth in the experiment on NCI/ADR-RES ovarian is 111%.

Consider `Cc1cccc(NC(=O)[C@@H]2c3ccccc3C(=O)N(c3ccc(Cl)cc3)[C@H]2c2ccc(Cl)cc2)n1`, for which the growth in the experiment with SK-MEL-2 melanoma was 56.6%; in the experiment on EKVX NSCLC, 37.2%; in the experiment with SN12C renal it was 66.5%; in the experiment with UO-31 renal, 37.6%; in the experiment on TK-10 renal, 69.6%; in the experiment with ACHN renal, 52%. For the same compound, the growth was 55.6% in the experiment on CAKI-1 renal; 73.2% in the experiment with CCRF-CEM leukemia; 35.9% with MOLT-4 leukemia; 34.5% in the experiment on SR leukemia; 24.5% with RPMI-8226 leukemia; 51.2% in the experiment with OVCAR-8 ovarian. For the same compound, the growth with OVCAR-5 ovarian is 78.7%; in the experiment with OVCAR-4 ovarian, 45.1%; with SK-OV-3 ovarian, 55.1%; with IGROV1 ovarian it was 73.5%; with OVCAR-3 ovarian, 61.8%; in the experiment with HS 578T breast it was 72.4%. Moreover, the growth in the experiment with NCI/ADR-RES ovarian is 47.8%.

Consider `CC(N)C(Cc1ccccc1)c1ccc(Cl)cc1` (stereo not drawn), for which the growth with SK-MEL-2 melanoma was 96.7%; in the experiment on EKVX NSCLC, 91.6%; in the experiment with SN12C renal it was 90.7%; with UO-31 renal it was 65.4%; in the experiment with TK-10 renal, 89.5%; with ACHN renal, 97%. Also, the growth was 79.1% in the experiment with CAKI-1 renal; 91.2% in the experiment with CCRF-CEM leukemia; 76.4% in the experiment on MOLT-4 leukemia; 67.9% in the experiment with SR leukemia; 94.5% in the experiment on RPMI-8226 leukemia; 96.1% in the experiment with OVCAR-8 ovarian. Also, the growth with OVCAR-5 ovarian was 80.8%; in the experiment on OVCAR-4 ovarian it was 85.8%; in the experiment with SK-OV-3 ovarian it was 72.5%; with IGROV1 ovarian, 94.8%; in the experiment on OVCAR-3 ovarian it was 102%; with HS 578T breast, 86.2%. Besides, in the experiment with NCI/ADR-RES ovarian, the growth was 95.7%.
